# In PubChem BioAssay (NCATS):
# Results filed as inconclusive are left out. Where a call stands in place of a potency, no number is given. The source made the active and inactive calls. Calls come from the whole dose curve; as a rule, active = well fitted inhibition curve with a large enough effect; inconclusive = small, poorly fitted or top-dose-only effect; inactive = no such curve, though single readings can be large or run the other way.
# Molecular target: Single-stranded DNA cytosine deaminase (Homo sapiens) (UniProt Q9GZX7)
# Assay: Validation qHTS assay for inhibitors of Activation Induced Cytidine Deaminase (AID): AID signal (AID 1347429); note: potency is the fitted concentration of half-maximal effect
# Conditions: Recombinant AID, FRET ssDNA deamination with UDG, fluorescence; series mostly up to 115 µM
# Method in brief: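 AID+UDG coupled FRET deamination; cpds up to 114 uM final; DJC20/DJC23 substrate, 4 hr RT; NaOH stop, 30 min RT; read Ex 540/Em 590.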
# Chain of Single-stranded DNA cytosine deaminase (Homo sapiens) (Q9GZX7 whole entry, looked up): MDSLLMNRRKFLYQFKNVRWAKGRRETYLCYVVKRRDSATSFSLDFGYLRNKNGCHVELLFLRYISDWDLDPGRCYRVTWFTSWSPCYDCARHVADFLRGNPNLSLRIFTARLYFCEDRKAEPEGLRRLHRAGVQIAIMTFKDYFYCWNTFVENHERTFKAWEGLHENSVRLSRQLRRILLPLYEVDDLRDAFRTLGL
row,Structure (SMILES),Potency
1,CC(C)NC[C@H](O)c1ccc(O)c(O)c1,inactive
2,CNCC(O)c1ccc(O)c(O)c1 (stereo not drawn),inactive
3,CSc1ccc2c(c1)C(N1CCN(C)CC1)Cc1ccccc1S2 (stereo not drawn),inactive
4,CNCCCC1c2ccccc2C=Cc2ccccc21,inactive
5,C=Cc1c(C)c2cc3[nH]c(cc4nc(cc5nc(cc1[nH]2)C(C)=C5CCC(=O)O)C(CCC(=O)O)=C4C)c(C)c3C=C,inactive
6,OCCN1CCN(CCCN2c3ccccc3Sc3ccc(Cl)cc32)CC1,inactive
7,CN(C)CCCN1c2ccccc2Sc2ccc(Cl)cc21,inactive
8,CN1CCN(C2Cc3ccccc3Sc3ccc(Cl)cc32)CC1 (stereo not drawn),inactive
9,CCCCCCCCCCCCCCCC(=O)NCCO,inactive
10,NC1CCN(c2cccc(Cl)n2)CC1,inactive
11,Cc1cc(N)c2ccccc2[n+]1CCCCCCCCCC[n+]1c(C)cc(N)c2ccccc21,50.1 µM (active)
12,CC1=C(CC(=O)O)c2cc(F)ccc2/C1=C\c1ccc(S(C)=O)cc1 (stereo not drawn),inactive
13,CSc1ccc2c(c1)N(CCC1CCCCN1C)c1ccccc1S2 (stereo not drawn),inactive

# Test system: not listed separately
# Assay: Primary qHTS for inhibitors of La Crosse Virus (LACV) - induced cell death in SH-SY5Y cells (AID 1508616);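 note: top concentration of the series differs between compounds; higher means more rescue of cells from virus-induced death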
# Conditions: SH-SY5Y LACV cytopathicity rescue, ATP luminescence, 6 d; series mostly up to 4.29 µM
# Method in brief: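 Cytopathicity rescue screen: compounds pinned onto SH-SY5Y cells, which are then infected with LACV (MOI 0.01) and held 6 days at 37C. Percent activity is scaled between infected DMSO control and uninfected DMSO control.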
row,Structure (SMILES),outcome
1,CC(C)NC[C@H](O)c1ccc(O)c(O)c1,inactive
2,CNCC(O)c1ccc(O)c(O)c1 (stereo not drawn),inactive
3,CN1CCC[C@@H]1Cc1c[nH]c2ccc(CCS(=O)(=O)c3ccccc3)cc12,inactive
4,CSc1ccc2c(c1)C(N1CCN(C)CC1)Cc1ccccc1S2 (stereo not drawn),inactive
5,C[C@H](NC(CCc1ccccc1)C(=O)O)C(=O)N1CCC[C@H]1C(=O)O (stereo partly drawn),inactive
6,NC(=O)NC(=O)Cc1ccccc1,inactive
7,CNCCCC1c2ccccc2C=Cc2ccccc21,inactive
8,O=C1NC(=O)[C@@]2(CCOc3ccc(F)cc32)N1,inactive
9,C=Cc1c(C)c2cc3[nH]c(cc4nc(cc5nc(cc1[nH]2)C(C)=C5CCC(=O)O)C(CCC(=O)O)=C4C)c(C)c3C=C,inactive
10,CC(=O)c1ccc2c(c1)N(CCCN(C)C)c1ccccc1S2,inactive
11,CN(C)CCCO[C@@H]1[C@H]2OC(C)(C)O[C@H]2O[C@@H]1C(O)CO (stereo partly drawn),inactive
12,COc1ccc2[nH]c(S(=O)Cc3ncc(C)c(OC)c3C)nc2n1 (stereo not drawn),inactive
13,OCCN1CCN(CCCN2c3ccccc3Sc3ccc(Cl)cc32)CC1,inactive
14,CN(C)CCCN1c2ccccc2Sc2ccc(Cl)cc21,inactive
15,Cn1c(=O)c2c(ncn2CC2OCCO2)n(C)c1=O,inactive
16,CCCCN(CCCC)CC(O)c1cc(Cl)cc2c1-c1ccc(Cl)cc1/C2=C/c1ccc(Cl)cc1 (stereo not drawn),inactive
17,CN1CCN(C2Cc3ccccc3Sc3ccc(Cl)cc32)CC1 (stereo not drawn),inactive
18,CCCCc1ncc(/C=C(\Cc2cccs2)C(=O)O)n1Cc1ccc(C(=O)O)cc1,inactive
19,CC(C)c1c(C(=O)Nc2ccccc2)c(-c2ccccc2)c(-c2ccc(F)cc2)n1CC[C@@H](O)C[C@@H](O)CC(=O)O,inactive
20,C[C@H]1O[C@@H](n2cc(F)c(=O)[nH]c2=O)[C@H](O)[C@@H]1O,inactive
21,CCCCCCCCCCCCCCCC(=O)NCCO,inactive
22,NC(=O)c1ncn([C@@H]2O[C@H](CO)[C@@H](O)[C@H]2O)c1N,inactive
23,NC1[C@H]2CN(c3nc4c(cc3F)c(=O)c(C(=O)O)cn4-c3ccc(F)cc3F)C[C@@H]12 (stereo partly drawn),inactive
24,OC[C@H]1O[C@@H](O[C@@H]2[C@@H](CO)O[C@](O)(CO)[C@H]2O)[C@H](O)[C@@H](O)[C@H]1O,inactive
25,NC1CCN(c2cccc(Cl)n2)CC1,inactive
26,CCN(CC)CCNC(=O)c1c(C)[nH]c(/C=C2\C(=O)Nc3ccc(F)cc32)c1C,inactive
27,N[C@H](C(=O)O)c1ccc(O)cc1,inactive
28,Cc1cc(N)c2ccccc2[n+]1CCCCCCCCCC[n+]1c(C)cc(N)c2ccccc21,inactive
29,CC1=C(CC(=O)O)c2cc(F)ccc2/C1=C\c1ccc(S(C)=O)cc1 (stereo not drawn),inactive
30,CSc1ccc2c(c1)N(CCC1CCCCN1C)c1ccccc1S2 (stereo not drawn),inactive
